Test [1] can be described thus: NCI Yeast Anticancer Drug Screen. Data for the rad50 strain (AID 155).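 Further: 0% = growth of vehicle-only cultures of the same strain.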 Particulars: S. cerevisiae rad50 strain growth inhibition, stronger effect = higher value. In short, it runs like this: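 A DNA repair-deficient yeast mutant serves as the test organism; compound-induced growth inhibition is calculated against vehicle-treated cells.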
A short description of test [2]: NCI Yeast Anticancer Drug Screen. Data for the mec2-1 strain (AID 157). Particulars: S. cerevisiae mec2-1 strain, stronger effect = higher value. In short, it runs like this:
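Yeast mec2-1 mutant treated with compound. Readout: growth inhibition vs vehicle controls.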

Test [3] in a line: NCI Yeast Anticancer Drug Screen. Data for the sgs1 mgt1 strain (AID 161).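 Further: 0% = growth of cultures given vehicle only.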 Particulars: S. cerevisiae sgs1 mgt1 strain, stronger effect = higher value. The method in brief:
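Inhibition of yeast growth, normalised to vehicle-treated controls, is reported for a strain bearing genetic alterations in DNA damage repair.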

A short description of test [4]: NCI Yeast Anticancer Drug Screen. Data for the cln2 rad14 strain (AID 165).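 Further: 0% = growth equal to vehicle treated cultures.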 Particulars: S. cerevisiae cln2 rad14 strain, stronger effect = higher value. The method in brief:
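cln2 rad14 yeast strain; compound exposure; growth inhibition read vs vehicle controls.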

Test [5] is described as follows: NCI Yeast Anticancer Drug Screen. Data for the bub3 strain (AID 167). As to conditions: S. cerevisiae bub3 mutant strain, stronger effect = higher value. The method in brief: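 Inhibition values come from growth of compound-treated mutant yeast normalised to vehicle-treated controls.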
A short description of test [6]: NCI Yeast Anticancer Drug Screen. Data for the mlh1 rad18 strain (AID 175). As to conditions: S. cerevisiae mlh1 rad18 strain growth inhibition, stronger effect = higher value. The method in brief: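 Yeast w/ defined DNA-repair lesions; compound exposure; growth vs vehicle controls → % inhibition.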
Where [7] appears, read: at 5.0 µM (retest, dose inferred, filed as 0.5).
[8] abbreviates: at 50.0 µM (retest, dose inferred, filed as 5.0).

Structures are written as SMILES. This is part of a sample that, as a whole, favours compounds with a hit. Of some 79,000 tested, about 15% had one in any assay. Unmarked numbers belong to inactive results. Calls of active or inactive are those of the source. No stated cut-off is given here; in the data, active means growth inhibition above about 70%; inactive means the rest.

For `Cc1cc2nc(-c3ccccc3[N+](=O)[O-])[nH]c2cc1C`, the growth inhibition in test [1] (setting [7]) is -3%; in test [1] (setting [8]), 20%; in test [1] (at 50.0 µM), 21.6%; in test [2] (setting [7]), -7%; in test [2] (setting [8]), 7%; in test [2] (at 50.0 µM) it was -0.15%. Moreover, the growth inhibition in test [3] (setting [7]) is -6%; in test [3] (setting [8]), 61%; in test [3] (at 50.0 µM), 41.1%; in test [4] (setting [7]) it was -3%; in test [4] (setting [8]) it was -1%; in test [4] (at 50.0 µM) it was -73.7%. The growth inhibition is 6% in test [5] (setting [7]); 55% in test [5] (setting [8]); 16.3% in test [5] (at 50.0 µM); 2% in test [6] (setting [7]); 56% in test [6] (setting [8]); 3.2% in test [6] (at 50.0 µM).

For `CC/C(=C(/CC)c1ccc([O-])cc1)c1ccc([O-])cc1.CC/C(=C(\CC)c1ccc([O-])cc1)c1ccc([O-])cc1.O=C([CH-]C(=O)c1ccccc1)c1ccccc1.O=C([CH-]C(=O)c1ccccc1)c1ccccc1.O=C([CH-]C(=O)c1ccccc1)c1ccccc1.O=C([CH-]C(=O)c1ccccc1)c1ccccc1.[Ti+4].[Ti+4]`, the growth inhibition in test [1] (setting [7]) was 84% (active); in test [1] (setting [8]), 96% (active); in test [1] (at 50.0 µM), 77.3% (active); in test [2] (setting [7]), 97% (active); in test [2] (setting [8]), 97% (active); in test [2] (at 50.0 µM) it was 84% (active). Besides, the growth inhibition in test [3] (setting [7]) is 97% (active); in test [3] (setting [8]) it was 96% (active); in test [3] (at 50.0 µM), 84.4% (active); in test [4] (setting [7]) it was 94% (active); in test [4] (setting [8]), 96% (active); in test [4] (at 50.0 µM) it was 80% (active). Also, the growth inhibition in test [5] (setting [7]) is 98% (active); in test [5] (setting [8]), 88% (active); in test [5] (at 50.0 µM), 60.9%; in test [6] (setting [7]) it was 94% (active); in test [6] (setting [8]) it was 93% (active); in test [6] (at 50.0 µM), 80% (active).

As to `COC(=O)C1(Cc2ccccc2)Cc2c(C)ccc(C)c2C1=O` (configuration not stated), the growth inhibition is -4% in test [1] (setting [7]); 12% in test [1] (setting [8]); 43.1% in test [1] (at 50.0 µM); -3% in test [2] (setting [7]); 16% in test [2] (setting [8]); 19.2% in test [2] (at 50.0 µM). For the same compound, the growth inhibition in test [3] (setting [7]) is 13%; in test [3] (setting [8]) it was 42%; in test [3] (at 50.0 µM) it was 61.6%; in test [4] (setting [7]), -1%; in test [4] (setting [8]), 2%; in test [4] (at 50.0 µM), 39.2%. Further, the growth inhibition in test [5] (setting [7]) was 28%; in test [5] (setting [8]), 62%; in test [5] (at 50.0 µM) it was 64.2%; in test [6] (setting [7]), -2%; in test [6] (setting [8]), 13%; in test [6] (at 50.0 µM), 70.2% (active).

Take `CCN(CC)C(=S)N=Nc1c(O)[nH]c2ccccc12`: the growth inhibition is 80% (active) in test [1] (setting [7]); 99% (active) in test [1] (setting [8]); 82.5% (active) in test [1] (at 50.0 µM); 76% (active) in test [2] (setting [7]); 99% (active) in test [2] (setting [8]); 87.2% (active) in test [2] (at 50.0 µM). Further, the growth inhibition in test [3] (setting [7]) was 81% (active); in test [3] (setting [8]) it was 99% (active); in test [3] (at 50.0 µM), 89.3% (active); in test [4] (setting [7]) it was 85% (active); in test [4] (setting [8]), 90% (active); in test [4] (at 50.0 µM), 89.8% (active). For the same compound, the growth inhibition was 76% (active) in test [5] (setting [7]); 99% (active) in test [5] (setting [8]); 91% (active) in test [5] (at 50.0 µM); 82% (active) in test [6] (setting [7]); 99% (active) in test [6] (setting [8]); 92% (active) in test [6] (at 50.0 µM).

Take `CCCCOc1ccc(CC(O)CN2CCCCC2C)cc1` (configuration not stated): the growth inhibition in test [1] (setting [7]) is 22%; in test [1] (setting [8]), 49%; in test [1] (at 50.0 µM), 75.2% (active); in test [2] (setting [7]), 21%; in test [2] (setting [8]), 51%; in test [2] (at 50.0 µM), 52.5%. The growth inhibition in test [3] (setting [7]) is 33%; in test [3] (setting [8]), 61%; in test [3] (at 50.0 µM), 78% (active); in test [4] (setting [7]), 36%; in test [4] (setting [8]), 57%; in test [4] (at 50.0 µM) it was 73.7% (active). Moreover, the growth inhibition was 36% in test [5] (setting [7]); 71% (active) in test [5] (setting [8]); 85.6% (active) in test [5] (at 50.0 µM); 24% in test [6] (setting [7]); 60% in test [6] (setting [8]); 51% in test [6] (at 50.0 µM).

With `CCOC(=O)C(NC(C)=O)[CH](c1ccccc1)[Sn]([c]1ccccc1)([c]1ccccc1)[c]1ccccc1` (configuration not stated), the growth inhibition in test [1] (setting [7]) was 3%; in test [1] (setting [8]) it was 92% (active); in test [1] (at 50.0 µM), 94.4% (active); in test [2] (setting [7]), -7%; in test [2] (setting [8]), 96% (active); in test [2] (at 50.0 µM), 97.5% (active). In addition, the growth inhibition in test [3] (setting [7]) was -10%; in test [3] (setting [8]) it was 95% (active); in test [3] (at 50.0 µM) it was 99.1% (active); in test [4] (setting [7]), -19%; in test [4] (setting [8]), 92% (active); in test [4] (at 50.0 µM), 94% (active). The growth inhibition in test [5] (setting [7]) was -13%; in test [5] (setting [8]) it was 96% (active); in test [5] (at 50.0 µM), 96.2% (active); in test [6] (setting [7]), 2%; in test [6] (setting [8]), 95% (active); in test [6] (at 50.0 µM), 96.7% (active).

As to `COCCn1cc(F)c(=O)[nH]c1=O`, the growth inhibition in test [1] (setting [7]) was 15%; in test [1] (setting [8]), 16%; in test [1] (at 50.0 µM), -8.7%; in test [2] (setting [7]) it was 0%; in test [2] (setting [8]) it was 2%; in test [2] (at 50.0 µM) it was -2.25%. Moreover, the growth inhibition was 3% in test [3] (setting [7]); 47% in test [3] (setting [8]); 33.2% in test [3] (at 50.0 µM); 6% in test [4] (setting [7]); 8% in test [4] (setting [8]); 46.3% in test [4] (at 50.0 µM). Besides, the growth inhibition in test [5] (setting [7]) is 8%; in test [5] (setting [8]) it was 5%; in test [5] (at 50.0 µM), -20.6%; in test [6] (setting [7]), 9%; in test [6] (setting [8]), 20%; in test [6] (at 50.0 µM), -5.45%.

With `N#Cc1c(-c2ccc(Cl)c(Cl)c2)c(-c2ccc(Cl)c(Cl)c2)nn(CC(=O)O)c1=O`, the growth inhibition was -2% in test [1] (setting [7]); 98% (active) in test [1] (setting [8]); 38.1% in test [1] (at 50.0 µM); -2% in test [2] (setting [7]); 100% (active) in test [2] (setting [8]); 46.6% in test [2] (at 50.0 µM). Moreover, the growth inhibition was 2% in test [3] (setting [7]); 98% (active) in test [3] (setting [8]); 50.7% in test [3] (at 50.0 µM); -3% in test [4] (setting [7]); 99% (active) in test [4] (setting [8]); 14.3% in test [4] (at 50.0 µM). Further, the growth inhibition in test [5] (setting [7]) was -3%; in test [5] (setting [8]), 99% (active); in test [5] (at 50.0 µM) it was 34.2%; in test [6] (setting [7]), 0%; in test [6] (setting [8]), 99% (active); in test [6] (at 50.0 µM) it was 69.1%.

Take `O=C1CSC(Cc2nc3ccccc3[nH]2)=N1`: the growth inhibition in test [1] (setting [7]) is 30%; in test [1] (setting [8]) it was 79% (active); in test [1] (at 50.0 µM), 76.7% (active); in test [2] (setting [7]), 26%; in test [2] (setting [8]), 79% (active); in test [2] (at 50.0 µM), 79.5% (active). Besides, the growth inhibition was 44% in test [3] (setting [7]); 87% (active) in test [3] (setting [8]); 73% (active) in test [3] (at 50.0 µM); 36% in test [4] (setting [7]); 55% in test [4] (setting [8]); 69% in test [4] (at 50.0 µM). Further, the growth inhibition in test [5] (setting [7]) is 22%; in test [5] (setting [8]), 71% (active); in test [5] (at 50.0 µM), 77.8% (active); in test [6] (setting [7]) it was 48%; in test [6] (setting [8]), 90% (active); in test [6] (at 50.0 µM), 74.9% (active).

The record behind these values is PubChem BioAssay (NCI).
